# PrPC TRFRET: cell surface PrPC inhibition, primary TR-FRET screen; AID 720596; 370,000 compounds, 0.43% hits; inhibition, % at 13.8 µM; TR-FRET read-out; in the data active = inhibition above about 24%; also: 0% = median of the test wells and 100% = reference compound wells
# GDH-TPI inh: GDH-TPI coupled enzyme inhibition counter-screen | AID 588335 | 360,000 compounds, 1.2% hits | GDH-TPI coupled enzyme counterscreen, NADH absorbance | inhibition, % at 4.8 µM; in the data active = inhibition above about 30%;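 also: 0% = DMSO wells and 100% = wells lacking the enzyme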
# PfHsp40 rescue: restores yeast growth despite PfHsp40 toxicity; growth rescue, % at 12.5 µM; S. cerevisiae expressing PfHsp40, growth rescue, ATP luminescence; 340,000 compounds, 0.68% hits; in the data active = growth rescue above about 28%, passing the limit was not always enough;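 also: yeast W303a lacking pdr1 and pdr3 grown in galactose medium; growth measured after three days at 30 °C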
# FBA Mtb inh: Mtb fructose-bisphosphate aldolase inhibition; purified M. tuberculosis FBA, fluorescence read-out; inhibition, % at 1 µM; 360,000 compounds, 2.3% hits; in the data active = inhibition above about 27%;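 also: 0% = vehicle and 100% = reference inhibitor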
# Target sequence (P9WQA3 whole entry, looked up): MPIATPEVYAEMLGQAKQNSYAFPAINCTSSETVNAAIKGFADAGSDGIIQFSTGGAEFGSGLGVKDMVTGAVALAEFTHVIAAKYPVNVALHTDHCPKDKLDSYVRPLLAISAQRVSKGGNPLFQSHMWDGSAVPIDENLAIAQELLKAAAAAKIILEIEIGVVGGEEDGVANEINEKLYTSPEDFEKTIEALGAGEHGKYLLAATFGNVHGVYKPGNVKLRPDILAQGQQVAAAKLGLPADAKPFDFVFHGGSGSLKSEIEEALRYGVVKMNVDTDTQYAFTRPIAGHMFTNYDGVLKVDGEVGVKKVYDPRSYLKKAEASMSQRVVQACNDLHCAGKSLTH
# BJeLR viability: kills HRASV12-expressing BJeLR cells | 300,000 compounds, 0.17% hits | inhibition, % (test concentration not listed) | BJeLR (HRASV12) viability, CellTiter-Glo ATP luminescence, 48 h; in the data active = inhibition above about 50%
# PrP UTR inh: inhibition of PrP 5' UTR reporter expression; cell-based PrP 5' UTR mRNA reporter, plate reader; inhibition, % (test concentration not listed); 340,000 compounds, 0.35% hits; in the data active = inhibition above about 52%; also: 0 = median of the neutral control wells
# * hit, by the source's call; · = no result shown; + = active, no number. Rows were chosen to be rich in hits. Some 4.5% of all compounds tested hit in one or more screens of this group.
SMILES,PrPC TRFRET,GDH-TPI inh,PfHsp40 rescue,FBA Mtb inh,BJeLR viability,PrP UTR inh
CN(Cc1cc(Cl)cc(Cl)c1)[C@H]1C[C@H]2c3[nH]c4ccccc4c3CCN2C(=O)[C@H]1CO,-3.6,-13.2,·,-0.4,·,·
CS(=O)(=O)Nc1ccc(-c2cccc3nccn23)cc1,-7.4,8.8,·,161.6*,·,·
CCC(=O)Nc1cccc(-c2cnc3ccccc3n2)c1,-17.3,30.6*,1.8,-0.8,-7.1,-25.5
N#CC1=C2SC=C(c3ccc(Br)cc3)N2CCCC1=O,6.5,3.2,-0.5,-1.2,-6.1,-68.4
NC(=O)CSc1nc2sc(-c3ccccc3)cc2c(=O)n1N,-12.2,35.2*,0.6,-1.3,-2.4,-36.8
COc1cccc(C(=O)Oc2ccccc2/C=C\C(=O)c2cc3ccccc3o2)c1,-11.0,31.1*,-0.3,-0.7,10.7,-41.3
Cc1c(NC(=O)C2CCCN(S(=O)(=O)c3ccc(Br)s3)C2)c(=O)n(-c2ccccc2)n1C (stereo unspecified),10.4,·,·,·,·,·
C=CS(=O)(=O)c1sc(Cl)c(N2CCOCC2)c1[N+](=O)[O-],-3.4,4.6,481.9*,1.0,-2.3,10.3
O=[N+]([O-])c1cc2oc3c(c2c(C=NCc2ccncc2)c1O)CCCC3,·,4.9,47.6*,-0.3,·,-13.4
CCC[C@H]1[C@@H](OC(=O)Oc2ccc([N+](=O)[O-])cc2)CC[C@@]23CCCN2C(=O)CCC[C@@H]13,-2.3,·,·,·,·,·
CC(OC(=O)c1nccnc1N)C(=O)Nc1ccc(S(=O)(=O)N2CCCC2)cc1 (stereo unspecified),-6.0,7.8,0.3,142.2*,-9.1,-0.7
Nc1ncnc2c1ncn2[C@@H]1O[C@H](CNC(=O)[C@@H](N)C2CCCCC2)[C@@H](O)[C@H]1O,-3.6,0.0,73.2*,-1.1,·,-2.5
Cc1ccc(C(=O)C2=C(O)C(=O)N(Cc3cccnc3)C2c2cccc(Oc3ccccc3)c2)o1 (stereo unspecified),44.0*,·,·,·,3.4,·
CC(=O)c1cc2ccc(O)cc2oc1=O,9.5,10.4,-0.1,+,4.9,·
COc1ccccc1-c1cc(C(=O)N/N=C/c2ccc(C)s2)c2ccccc2n1,-10.4,36.8*,-0.3,-1.2,-13.1,1.7
COc1ccc(Cl)cc1C(Nc1cccnc1)c1ccc2cccnc2c1O (stereo unspecified),4.9,1.3,88.8*,0.6,-1.5,-16.8
Nc1nc2ccc(-c3nc4ccccc4o3)cc2s1,10.0,40.6*,6.4,+,-1.6,-73.4
O=C(O)c1cccc(Cn2c(Cl)c(/C=N/NC(=O)c3cc4ccccc4cc3O)sc2=O)c1,-8.4,58.9*,-0.2,-0.9,9.8,-9.6
CCN1C(=O)[C@H]2[C@H]3CN=C(SCc4ccccc4)N3[C@@](Cc3ccccc3)(C(=O)OC)[C@H]2C1=O,0.9,14.6,-0.9,5.2,·,-17.0
CCOC(=O)N1CCN(C(=O)C[C@H]2C[C@@]3(C(=O)OC)C(=C[C@H](C4CCCC4)O[C@@H]3C)N(Cc3ccc(Cl)cc3Cl)C2=O)CC1,-1.4,·,·,·,·,·
COC(=O)[C@]12C[C@H](CC(=O)N3CCCCC3)C(=O)N(Cc3cccc4ccccc34)C1=C[C@H](C(C)(C)C)O[C@@H]2C,-2.9,·,·,·,·,·
CC(C)C[C@H]1COc2cc(N3CCCC3)ccc2S(=O)(=O)N1C,11.8,·,·,·,·,·
CCOc1cccc2sc(Nc3nc4ccc(NC(C)=O)cc4s3)nc12,3.8,39.1*,19.8,119.1*,-8.6,-28.1
CCN(CC)Cc1c(O)ccc2c(=O)c(-c3ccc(Cl)cc3)coc12,-9.9,23.9,-0.3,43.3*,-2.0,-13.1
Cn1cc(C(=O)N/N=C/C(Br)=C\c2ccccc2)ccc1=O,-3.6,32.2*,1.0,-2.8,8.9,-13.7
SMILES,PrPC TRFRET,GDH-TPI inh,PfHsp40 rescue,FBA Mtb inh,BJeLR viability,PrP UTR inh
CNC[C@@H]1OCc2cnnn2CCCC(=O)N([C@@H](C)CO)C[C@H]1C,-5.2,·,·,·,·,·
S=C(NCc1ccc(Cl)cc1)OC1CCC12CCC(c1ccccc1)CC2 (stereo unspecified),0.6,·,·,·,·,·
Cc1ccc(S(=O)(=O)c2c(C)cc(-c3ccccc3)[nH]c2=O)cc1,-5.2,27.5,-0.6,81.1*,-4.2,-18.3
NS(=O)(=O)c1ccc(CCNC(=O)COc2ccc3c4c(c(=O)oc3c2)CCC4)cc1,-8.2,28.0,1.1,23.1,0.3,5.1
Oc1cccc(C(Nc2nccs2)c2ccc3cccnc3c2O)c1 (stereo unspecified),21.9,17.1,215.3*,3.1,35.8,12.8
CC(=O)c1cc(-c2ccccc2)n(CC(=O)NCc2ccccc2)c1C,9.9,·,·,·,·,·
CNC[C@@H](Cc1ccccc1)NC[C@@H](CC1CCCCC1)NCCCc1ccccc1,8.5,3.1,0.6,2.4,91.6*,12.8
C/C(=N\NC(=O)c1c(Cl)c(C)nn1C)c1ccc(NC(=O)C2CCC2)cc1,0.8,-1.7,-1.0,1.3,22.1,22.6
O=C(C[C@H]1C=C[C@@H](NS(=O)(=O)c2ccccc2)[C@@H](CO)O1)NCc1ccc(Cl)c(Cl)c1,-0.6,·,·,·,·,·
COCCNc1oc(-c2ccc(Cl)cc2)nc1C#N,7.2,37.0*,1.1,+,6.2,-90.7
Cc1cc(=O)n2c(nc3ccccc32)s1,-0.4,4.9,·,-1.8,·,·
O=C(N=Nc1c(O)[nH]c2ccc([N+](=O)[O-])cc12)c1ccccc1Cl,-7.2,22.1,0.1,0.2,6.6,-23.1
CCOc1ccc(NC(=O)C2CCN(S(=O)(=O)c3ccc4c(c3)C(C)(C)C(=O)N4C)CC2)cc1,-9.9,-4.3,-0.8,0.1,5.6,-27.2
CN1/C(=C/C(=O)COC(=O)CN2C(=O)C3CC=CCC3C2=O)C(C)(C)c2ccccc21 (stereo unspecified),-5.8,29.7,1.4,5.5,·,-8.0
CCCC(=O)Nc1nc2ccc(OC)cc2s1,6.2,5.6,-0.6,0.3,8.8,-87.0
Cc1cc(N/N=C/c2ccccc2)nc(N)n1,1.1,42.0*,-1.1,0.8,-7.6,-16.5
COc1cc(/C=N/NC(=O)c2cc(-c3ccccc3)nc3ccccc23)cc(OC)c1O,-1.9,22.9,1.1,-3.9,0.1,-4.8
CC1(C)NC(=O)N(CC(=O)OCC(=O)Nc2cccc(S(N)(=O)=O)c2)C1=O,-3.7,-1.9,0.0,-2.4,2.9,-16.2
O=[N+]([O-])c1ccc(O)c(/C=N/Nc2ccc(Cl)nn2)c1,-6.4,33.4*,-2.3,-0.6,26.4,29.7
Cc1ccc(CC(=O)Nc2nc3ccccc3s2)cc1,10.1,8.3,3.8,3.3,11.6,-30.5
CN(C)c1ccc(/C=N/NC(N)=S)cc1[N+](=O)[O-],-49.4,42.6*,0.0,-2.5,-9.5,-1.4
COC(=O)c1cn(-c2ccc3c(c2)[C@]2(CC(=O)N(C)C2c2ccccc2)C(=O)N3CC(C)C)nn1 (stereo partly specified),-5.3,·,·,·,·,·
Cc1ccc(N/C(N)=N/c2nc(C)cc(N3CCCCC3)n2)c(C)c1,45.1*,-6.8,0.9,0.9,12.2,-8.1
CC(NC(=O)CCNS(=O)(=O)c1ccc2c(c1)oc(=O)n2C)c1ccccc1 (stereo unspecified),-0.2,6.0,-0.3,1.0,5.8,-15.2
COc1ccc(-c2cc3nc[nH]c(=O)c3s2)cc1,-5.2,31.0*,-1.7,+,-0.3,-38.8
CCCN1C2CCCC1CC(NC(=O)c1ccc(Br)cc1)C2 (stereo unspecified),-10.2,-3.0,0.3,-1.2,6.1,-52.4
O=C(NCC1CCCO1)c1ccc2c(c1)N(Cc1ccccc1)CCS2 (stereo unspecified),9.9,-7.7,1.6,141.4*,5.3,-5.0

# From PubChem BioAssay
